Experimental findings from PubChem BioAssay (NCI) are described below.

“And” between values parts separate entries of the source, which are not always exact repeats. Equal values may be shown once. Compounds without any hit were thinned out: in the full panel of roughly 83,000, 20% have a hit.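 Values shown are percent growth following 48 h exposure of cells in 96-well plates to a single concentration of compound; below 10 was considered active.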 The source made the active and inactive calls.

The first experiment deals with CCRF-CEM leukemia. Nature of the experiment: NCI-60 one-dose screen, 48 h (100 = growth as untreated, 0 = no growth, -100 = all killed). Particulars: 10 µM. The method, then:
Growth inhibition of the CCRF-CEM human tumor cell line is measured as a screen for anti-cancer activity. Cells are grown in 96 well plates and exposed to the test compound for 48 hours. Compounds are tested at a single concentration, which is 10^-5 M for most compounds. The reported endpoint is percent growth (GI% or GIPRCNT), where numbers from 0 - 100% represent growth inhibition, and numbers from -100% - 0 represent cell death. For example, a value of 40 represents 60% growth inhibition. A value of 0 means no net growth occurred over the course of the experiment. A value of -40 indicates 40% of cells at the beginning of the experiment died by the end of the experiment. A value of -100 means all cells are dead at the end of the experiment.
NCI-60 Human Tumor Cell Lines Screen was performed using the standard one-dose NCI protocol, which is described in more detail at https://dtp.cancer.gov/discovery_development/nci-60/default.htm.
Compounds with GIPRCNT values below 10 were considered active. Activity score was based on GIPRCNT using the following formula: […]
Score is 0 for GIPRCNT values of 100 or above, 50 for GIPRCNT values of 0, and 100 for GIPRCNT values of -100.
With `S=C(SSC(=S)N1CCCCC1)N1CCCCC1`, the growth is 91.1% (inactive).

Staying with this experiment, now noted: 10 µM unless noted.
Regarding `CC[C@@]1(O)C[C@H](OC2CC(N(C)C)C(OC3CC(O)C(OC4CCC(=O)C(C)O4)C(C)O3)C(C)O2)c2c(cc3c(c2O)C(=O)c2c(O)ccc(O)c2C3=O)[C@H]1C(=O)OC` (some centres undefined), the growth is 4.1% (active).
On the same count and under the same terms, the value for `Cc1ccc(C(=O)OC(C(=O)O)C(OC(=O)c2ccc(C)cc2)C(=O)O)cc1` (centres undefined) (tested in a mixture with another compound) was 23% (inactive).
Still for that read-out and setting: the value for `Cc1c(N)nc([C@H](CC(N)=O)NC[C@H](N)C(N)=O)nc1C(=O)N[C@H](C(=O)N[C@H](C)[C@@H](O)[C@H](C)C(=O)N[C@H](C(=O)NCCc1nc(-c2nc(C(=O)NCCC[S+](C)C)cs2)cs1)[C@@H](C)O)C(OC1OC(CO)C(O)C(O)C1OC1OC(CO)C(O)C(OC(N)=O)C1O)c1cnc[nH]1` (some centres undefined) was 51.6% [2.5 µM] (inactive).
On to `CCC1(O)CC(OC2CC(N(C)C)C(OC3CC4OC5CC(=O)C(C)OC5OC4C(C)O3)C(C)O2)c2c(cc3c(c2O)C(=O)c2c(O)ccc(O)c2C3=O)C1C(=O)OC` (centres undefined), for which the growth was -31.2% (active).
The same measure, in the same setting: in the case of `Oc1cc[c]([Hg][Cl])cc1` it was 55.2% (inactive).
Turning to `COC1=C(C)C(=O)C2=C(C1=O)C(CO)N1C(C#N)C3CC4C(C1C2N1CCOC41)N3C` (centres undefined), the growth is -37.8% (active).
On the same count and under the same terms, in the case of `Oc1cccc2cccnc12` it was 48.8% (inactive) and 99.2% (inactive) and 96% (inactive); in that of `CCOC(=O)C(NC(=O)C(Cc1ccc(N(CCCl)CCCl)cc1)NC(C)=O)C(C)C` (centres undefined), 71.7% (inactive); in that of `CC[n+]1c(-c2ccccc2)c2cc(N)ccc2c2ccc(N)cc21`, 27.5% (inactive).
Same read-out and setting: the value for `CC(=O)O[C@H]1C[C@@H]2OC3C=C(C)CCC3(C)[C@@]1(C)[C@@]21CO1` (some centres undefined) was 2.26% (active); that for `COc1ccc(OC)c(/C=C/[N+](=O)[O-])c1` was 8.78% (active).
Same read-out and setting: the value for `Cc1cc(N=Nc2ccccc2C)ccc1N` was 4.33% (active); that for `O=C1c2ccccc2C(=O)C(Cl)C1Cl` (centres undefined) was -20.8% (active).
Turning to `CCC(=O)OC1CCn2c1nc1c2C(=O)C(C)=C(N2CC2)C1=O` (centres undefined), the growth is 70.4% (inactive).
For the compound `CC[C@](O)(C(=O)O)c1cc2n(c(=O)c1CO)Cc1cc3ccccc3nc1-2`, the growth is -24.5% (active).
On the same count and under the same terms, in the case of `C[C@H]1CCC/C=C/[C@@H]2C[C@H](O)C[C@H]2[C@H](O)/C=C/C(=O)O1` it was 7.53% (active); in that of `CC1=C(CO)C2=C(C)C3(CC3)[C@@](C)(O)C(=O)C2=C1`, 28.6% (inactive).
On the same count and under the same terms, the value for `CC[C@@]1(O)C[C@H](OC2CC(N(C)C)C(O)C(C)O2)c2c(O)c3c(c(O)c2[C@H]1OC1CC(N(C)C)C(O)C(C)O1)C(=O)c1cccc(O)c1C3=O` (some centres undefined) was -37.7% (active); that for `C[C@]12CC[C@H](O)CC1=CC[C@@H]1[C@@H]2CC[C@]2(C)C(=O)CC[C@@H]12` was 76.3% (inactive).
`COC1CC(CC2CCC(C)C(C(C)C(=O)O)O2)OC2(OC(C)(C3CCC(C)(C4OC(C5OC(O)(CO)C(C)CC5C)CC4C)O3)CC2C)C1C` (centres undefined): the growth was -27.1% (active).
The same measure, in the same setting: in the case of `CC[C@@]1(O)C(=O)OCc2c1cc1n(c2=O)Cc2cc3ccccc3nc2-1` it was -28.1% (active); in that of `COc1ccccc1/C=C(/C)[N+](=O)[O-]`, 8.42% (active) and 99.5% (inactive).
The same measure, in the same setting: in the case of `CC1=C2C(=O)[C@H]3[C@@H](CC=C4C[C@@H](O)CC[C@@]43C)[C@@H]2CC[C@]12O[C@@H]1C[C@H](C)CN[C@H]1[C@H]2C` it was 89.5% (inactive).
On the same count and under the same terms, the value for `CO[C@H](/C(C)=C/C=C/C(C)=C/c1coc(C)n1)[C@H](C)[C@H]1C[C@@H](O)[C@@]2(C)O[C@H]2/C=C/[C@@H](C)[C@@H]2C[C@@H](CC(=O)O2)C[C@H]2O[C@@H]2C(=O)O1` was -3.89% (active); that for `CN1CCN(c2ccc([N+](=O)[O-])c3no[n+]([O-])c23)CC1` was -30.6% (active); that for `COc1cccc2c1cc([N+](=O)[O-])c1c(C(=O)O)cc3c(c12)OCO3` was 45.8% (inactive) and 77.6% (inactive).
Turning to `CCCCCCCCCCCC1CCCC(C)N1` (centres undefined), the growth is 16.5% (inactive).

Staying with this experiment, now noted: 100 µM.
As for `S=C(SSC(=S)N1CCCCC1)N1CCCCC1`, the growth is -38.1% (active).
